# Compound activity: PubChem, National Center for Advancing Translational Sciences (NCATS)
# TGFb SMAD3 inh – TGF-b pathway inhibition; HepG2 CAGA-GFP TGF-b/SMAD3 reporter, GFP fluorescence, 18 h; TGF-beta stimulated, 500 pg/mL final; Potency, µM (doses to about 46.1 µM), without a hit: top-dose activity, negative = inhibition, usual class: inhibitors; 410,000 compounds, 1.2% hits; AID 588855; also: potency is read from the fitted curve at half-maximal effect; % is scaled to controls: 0 for no effect and ±100 for the full control effect; nearly all actives have a fitted effect of over 65% in size
#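 HEPG2 CAGA-GFP cells (1000/well, DMEM with 1% FBS) were pre-incubated 2 h at 37 degrees C, given compound by pin tool, then stimulated with TGF-beta at 500 pg/mL final for 18 h before per-cell GFP fluorescence imaging.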
# IL1B secr inh – inhibitors of inflammasome signaling (IL-1 beta secretion); AID 743279; activity change, % at 57.5 µM; 360,000 compounds, 4.7% hits; THP-1 LPS/ATP IL-1B secretion, AlphaLISA, 16 h; hits give low values; in the data active = activity change below about -50%; inconclusive = mostly about -30% to -49%; also: % is scaled to controls: 0 for no effect and ±100 for the full control effect
#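 THP-1 cells pretreated 1 hr with compounds (up to 57.5 uM final), then stimulated with LPS (250 ng/mL final) plus ATP (1.25 mM final); secreted IL-1B measured by AlphaLISA after 16 hr, decreased signal indicating inhibition.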
# ATXN2 expr inh – ATXN2 expression inhibition | HEK-293 ATXN2-luciferase reporter, luminescence, 24 h | Potency, µM (series often up to 57 µM), without a hit: at the top dose activity change, negative = inhibition, actives largely listed as inhibitors | 360,000 compounds, 0.72% hits | AID 1745845; also: potency is read from the fitted curve at half-maximal effect; % is scaled to controls: 0 for no effect and ±100 for the full control effect; nearly all actives have a fitted effect of over 55% in size
#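 qHTS (up to 57 uM final) was run with 24 h compound exposure of reporter cells at 37 °C. Each well was multiplexed: SteadyGlo luminescence measured ATXN2-luciferase expression after a fluorogenic Gly-Phe-AFC viability readout (25 uM final).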
# HepG2 viability – counter-screen for TGF-b inhibitors: cytotoxicity in HepG2 cells | HepG2 CAGA-GFP viability, ATP luminescence, 18 h | Potency, µM (series often up to 46.1 µM), for the others: top-dose activity change, negative = cytotoxicity, actives largely listed as cytotoxic | 410,000 compounds, 0.76% hits | AID 588856; also: potency is read from the fitted curve at half-maximal effect
#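 CellTiter-Glo luminescence gave cytotoxicity after 18 hours at 37 degrees C. The cells were HepG2 CAGA-GFP in 1% FBS DMEM, stimulated with 500 pg/mL TGF-beta after compound addition. %Activity was normalised to no-cell wells (complete cell-killing) and DMSO (no toxicity), and curves were fitted and classified.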
# S2 tox – viability counter-screen for ATXN expression inhibitors. 400,000 compounds, 0.49% hits. S2 cells (HEK-293 line with an ATXN2-luciferase reporter) viability, CellTiter-Fluor protease fluorescence, 24 h. Potency, µM (series often up to 56.7 µM), usual class: cytotoxic. AID 651635; also: potency is read from the fitted curve at half-maximal effect; nearly all actives have a fitted effect of over 40% in size
# The depositor's hits bear a star; i = inactive; ? = inconclusive; . = not tested or not shown. This is a sample that favours compounds with a hit; in the whole collection about 5.7% have one here. Unless noted, calls follow the shape of the dose curve; as a rule, active = well fitted curve in the direction sought with a large enough effect; inconclusive = small, poorly fitted or top-dose-only effect, or another doubt; inactive = no such curve, though single readings can be large; an effect the other way counts as inactive or inconclusive.
SMILES,TGFb SMAD3 inh,IL1B secr inh,ATXN2 expr inh,HepG2 viability,S2 tox
CC(C)N1CCC(=NNc2ccc(S(=O)(=O)N3CCOCC3)cc2[N+](=O)[O-])CC1,?,4.3,-2.6%,-14.3%,i
CC1CN(C(=O)c2cc(S(=O)(=O)N3CCN(c4ccccc4)CC3)ccc2Cl)CC(C)O1 (stereo unspecified),-24.9%,5.2,-27.4%,-12.8%,i
CC(C)Cc1nnc(NC(=O)CCC(=O)N2CCN(Cc3ccc(F)cc3)CC2)s1,-8.6%,40.8,-17.6%,-8.9%,i
COc1ccc(SCC(c2ccccc2)N2CCN(CC(C)C)CCC2=O)cc1 (stereo unspecified),-23.3%,.,.,-29.0%,.
Cc1ccc(S(=O)(=O)N2CCC(C(=O)NCCN3CCCCCC3)CC2)cc1,-2.5%,-18.5,0.5%,-3.3%,i
CC(=O)c1ccc(N2CCC(c3cc(-c4ccc(Cl)cc4Cl)n[nH]3)CC2)c([N+](=O)[O-])c1,?,-55.1*,?,-29.2%,?
C(=C\c1ccnc2ccccc12)/c1ccc(-[n+]2cc[n+](-c3ccc(/C=C/c4ccnc5ccccc45)cc3)cc2)cc1,?,.,.,-26.7%,.
O=C(c1ccccc1)c1ccc(OCC(O)CNCc2cccc(Cl)c2)cc1 (stereo unspecified),?,-82.2*,-3.8%,11.2µM*,i
C[C@@H]1CC[C@]2(C(=O)O[C@@H]3O[C@H](CO)[C@@H](O)[C@H](O)[C@H]3O)CC[C@]3(C)C(=CCC4[C@@]5(C)CC[C@H](O[C@@H]6OC[C@H](O)[C@H](O[C@@H]7O[C@H](CO)[C@@H](O)[C@H](O)[C@H]7O)[C@H]6O)C(C)(C)C5CC[C@]43C)C2[C@]1(C)O (stereo partly specified),35.1%,9.1,-5.8%,4.1%,i
CNC(=S)N1CCN(c2ccc(Cl)c(Cl)c2)CC1,-15.8%,-58.1*,-34.9%,-22.6%,i
Cc1oc(-c2ccc(Cl)cc2)nc1CN1CCC(C(=O)NCCCN2CCCC(C)C2)CC1 (stereo unspecified),?,?,?,14.1µM*,?
COc1ccc(CCn2c(=N)c(C(=O)NC3CCCC3)cc3c(=O)n4ccccc4nc32)cc1,10.9%,-82.7*,-7.7%,1.3%,i
O=C(/C=C/c1ccc2c(c1)OCCO2)c1ccccc1,?,?,.,-69.1%,i
CC(C)Cn1c(O)c(/C=C2\C=NN=C2c2ccccc2)sc1=S,?,-88.8*,?,-83.6%,.
CCOc1cc(/C=C2/SC(=S)NC2=O)ccc1OC(=O)c1ccco1,13.9%,-50.9*,15.7%,-27.3%,?
CCOC(=O)c1c(C)[nH]c(C2=NNC(=Nc3ccccc3OC)SC2)c1C,-11.8%,-62.2*,40.7%,-0.1%,?
Clc1ccc(-c2c[n+](Cc3cccc(Cl)c3)c3n2CCC3)cc1,-28.6%,-74.2*,-8.6%,-6.1%,i
COc1cc(CN2CCC(CO)(CCOc3ccccc3)CC2)cc(OC)c1OC,6.4%,7.7,.,1.3%,?
Cc1cccc(OCCSc2nc3ccc(NC(=O)c4cccs4)cc3s2)c1,-14.3%,.,-27.0%,-1.1%,i
CCOC(=O)C1CCCN(Cc2c(C(=O)N3CCOCC3)nc3ccccn23)C1 (stereo unspecified),1.8%,-67.7*,-25.2%,1.0%,i
COc1ccc2c(CNCCc3ccccc3OC)c(C(=O)O)n(Cc3ccc(F)cc3Cl)c2c1,?,.,?,-59.4%,?
O=C(/C=C\c1cn(-c2ccccc2)nc1-c1ccc2c(c1)OCCO2)N1CCOCC1,-6.8%,-22.2,.,-14.9%,?
COc1ccc(-c2[nH]ncc2N=Nc2cc(C)cc(C)c2)cc1,-28.7%,-91.7*,-39.0%,-16.9%,?
Cc1nn(-c2ccccc2)c(N)c1N=Nc1cccc(S(=O)(=O)N2CCOCC2)c1,1.8%,-56.2*,-13.4%,10.7%,?
COC(=O)c1ccccc1NC(=O)CCCS(=O)(=O)c1nc(-c2ccccc2OC)cc(C(F)(F)F)n1,-10.2%,.,6.5%,-15.7%,i
SMILES,TGFb SMAD3 inh,IL1B secr inh,ATXN2 expr inh,HepG2 viability,S2 tox
S=C(NCCc1ccccc1)N1CCN(C23CC4CC(CC(C4)C2)C3)CC1,-14.0%,-84.2*,-22.8%,-8.9%,i
COc1cc(OC)c2nc(-c3cc4c(c(OC)c3)OCCN(C(=O)C(C)c3n[nH]c(=O)c5ccccc35)C4)cc(C)c2c1 (stereo unspecified),.,.,.,.,i
CC(=O)N1CCN(c2ccc(Oc3ccc([N+](=O)[O-])c(C(F)(F)F)c3)cc2)CC1,-3.6%,-82.5*,?,-5.9%,i
CCN1C(=O)CS/C1=N\S(=O)(=O)c1ccc(Cl)cc1,33.5%,1.8,-15.7%,15.8%,i
CCOc1ccc(C2c3[nH]c4ccccc4c3CCN2C(=O)CCc2ccccc2)cc1 (stereo unspecified),1.9%,.,.,-6.6%,.
O=C(Nc1ccn(CCCNCC(c2ccccc2)c2ccccc2)c(=O)n1)OCc1ccccc1,15.8µM*,?,?,-115.6%,?
Cc1nc2c(C(=O)NCCc3ccccc3)c[nH]n2c(=O)c1Cc1ccccc1F,?,.,1.8%,-63.4%,i
COc1ccc(CCNc2ncnc3onc(C)c23)c(OC)c1,-3.6%,.,?,-8.6%,i
O=C(CNc1cc(S(=O)(=O)N2CCOCC2)ccc1NCC1CCCO1)Nc1ccc(C(F)(F)F)cc1 (stereo unspecified),-13.4%,-61.7*,2.8%,-5.1%,i
CC(=O)Nc1ccc(S(=O)(=O)c2ccc([N+](=O)[O-])cc2)cc1,-13.8%,6.1,.,-18.7%,i
S=C(NCc1ccco1)Nc1ccc(Cl)cc1Cl,-31.2%,13.3,23.6%,-29.1%,i
Cc1ccc(S(=O)(=O)N2CCN(CC(O)COc3ccccc3)CC2)cc1 (stereo unspecified),-3.1%,15.8,-12.7%,5.8%,i
CC(C)CN(CC(C)C)S(=O)(=O)c1ccc(C(=O)Nc2sc3c(c2C(N)=O)CCN(C(C)C)C3)cc1,136.0%,.,?,11.2µM*,.
CC(=O)Nc1ccc(Br)c2ccccc12,-10.5%,7.1,-19.3%,-5.9%,i
CCC(C)N(C(=O)CSc1nc(C)nc2ccccc12)C1CCS(=O)(=O)C1 (stereo unspecified),-20.6%,-58.8*,5.0%,1.2%,?
COc1ccc(-c2c3c(=O)n(C)c(=O)n(C)c3cn2-c2ccccc2)cc1,-25.9%,13.6,3.5%,-8.6%,i
CC(=O)Nc1cccc(-c2csc(Nc3ccc(C)cn3)n2)c1,?,-100.3*,60.4%,-33.9%,i
Cc1ccc(NC(=O)CSc2nc3ccccc3c(=O)n2CCCC(=O)NCCCN2CCOCC2)cc1C,-0.9%,-85.6*,-18.9%,36.0%,i
C=CCC[C@H](Cc1ccc(F)cc1)C(=O)OC[C@@H](NC(=O)[C@@H](CC=C)CC(=O)N(CCO)Cc1ccccc1)C(C)(C)C,?,?,?,-6.2%,20µM*
COc1cccc(CN(C)C(=O)CNC(=O)c2ccc(-c3ccccc3)cc2)c1OC,?,-63.2*,?,-25.7%,i
CCC(NC(=O)Nc1cc(OC)ccc1OC)c1c(-n2cccc2)sc2c1CCN(CC)C2 (stereo unspecified),-24.4%,.,.,-35.7%,.
CCCCOc1cccc(C2c3c(-c4cc(C)ccc4O)n[nH]c3C(=O)N2CCOC)c1 (stereo unspecified),?,.,?,-109.7%,?
Cc1cc2c(cc1C)NC(CC(=O)Nc1ccccc1SC(F)(F)F)C(=O)N2 (stereo unspecified),22.4%,.,25.8%,6.9%,.
COc1cccc(CCNc2ncnc3c2nnn3C)c1,?,.,.,-44.5%,.
O=C1c2ccccc2C(=O)N1CC1CCCO1 (stereo unspecified),10.9%,-18.3,-0.1%,3.55µM*,i
